LYPLA2 counter = counter-screen for PME1 inhibitors: inhibitors of human LYPLA2; hit rate 0.38% among 320,000; O95372; recombinant LYPLA2, FP-Rh probe fluorescence polarization; inhibition, % at 5.9 µM;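 active = inhibition above the screen-wide mean plus 3 SD, limit set per campaign, cut at about 26% in these data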;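 note: 0% = LYPLA2 with DMSO and 100% = wells lacking LYPLA2 enzyme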
Target sequence (O95372 whole entry, looked up): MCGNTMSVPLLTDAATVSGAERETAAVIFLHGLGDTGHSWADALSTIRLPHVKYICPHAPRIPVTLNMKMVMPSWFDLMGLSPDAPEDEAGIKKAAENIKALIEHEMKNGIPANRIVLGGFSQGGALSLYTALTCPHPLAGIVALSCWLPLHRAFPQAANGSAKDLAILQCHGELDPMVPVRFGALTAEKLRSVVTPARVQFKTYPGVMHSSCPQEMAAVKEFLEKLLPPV
Fam108B inh = Fam108B inhibition, counter-screen for RBBP9 inhibitors | inhibition, % at 9.51 µM | hit rate 0.33% among 300,000 | recombinant Fam108B, FP-Rh probe fluorescence polarization | AID 1947;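 active = inhibition above the screen mean inhibition plus 3 SD, computed separately per campaign, cut at about 18% in these data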;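 note: inhibitors lower polarization as less probe binds the enzyme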
LYPLA1 counter = LYPLA1 (human) inhibition in PME1 counter-screen; O75608; recombinant LYPLA1, FP-Rh probe fluorescence polarization; inhibition, % at 5.9 µM; hit rate 0.16% among 320,000;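 active = inhibition above the mean of all tested compounds plus 3 SD, set per campaign, cut at about 14% in these data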;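 note: inhibitors block serine hydrolase probe labeling of LYPLA1 so polarization falls; 0% = enzyme with DMSO and 100% = wells lacking LYPLA1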
PME-1 primary = blocks human protein phosphatase methylesterase 1. recombinant PME-1, FP-Rh probe fluorescence polarization. Q9Y570. hit rate 0.53% among 320,000. AID 2130. inhibition, % at 5.9 µM;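 active = inhibition above the campaign mean of all compounds plus 3 SD, cut at about 26% in these data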;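 note: competitive labeling of PME-1 active site by serine hydrolase directed probe; 0% = PME-1 with DMSO and 100% = wells lacking PME-1 enzyme; inhibitors block probe labeling so polarization falls and inhibition rises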
PAD4 FP inh = PAD4 (human) enzyme inhibition | inhibition, % at 6.36 µM | hit rate 0.41% among 330,000 | recombinant PAD4, RCA probe fluorescence polarization | Q9UM07;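 active = percent inhibition above a cutoff equal to the mean of all tested compounds plus 3 SD, cut at about 15% in these data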;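 note: 0% = PAD4 with RCA probe and DMSO and 100% = probe without PAD4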
GSTO1 inh = blocks human GSTO1 in RBBP9 counter-screen. AID 1974. inhibition, % at 5.96 µM. hit rate 1.1% among 300,000. recombinant GSTO1, activity-based probe fluorescence polarization;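 active = inhibition above the campaign mean inhibition plus 3 SD, cut at about 35% in these data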;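 note: 0% = GSTO1-1 with DMSO and 100% = wells lacking GSTO1-1 enzyme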
Starred values were filed as active, the others as inactive; · = no result shown. Only some compounds are listed: those with a hit (about 1.8% of all), similar ones and a draw of the others.

SMILES	LYPLA2 counter	Fam108B inh	LYPLA1 counter	PME-1 primary	PAD4 FP inh	GSTO1 inh
C=CCn1c(O)c(N=Nc2ccccc2O)c2ccccc21	8	·	-3	34*	-3	·
COc1ccc(NC(=O)CSc2nc(N)c(C(=O)Nc3ccc(N(C)C)cc3)s2)cc1	-6	7	-8	3	-10	14
O=C(N/N=C\c1ccc([N+](=O)[O-])s1)c1cncc(Br)c1	10	10	2	5	3	43*
C=CCn1c(SCC(=O)c2ccc(Br)cc2)nnc1C(CC(C)C)NC(=O)c1cccs1 (stereo not given)	0	-5	-4	0	1	36*
O=C(O)c1[nH]c2ccccc2c1C(c1c(F)cccc1Cl)c1c(C(=O)O)[nH]c2ccccc12	12	-1	2	-1	-7	41*
CCC1Sc2ccc(S(=O)(=O)CCC(=O)Nc3ccc(OC(F)(F)F)cc3)cc2NC1=O (stereo not given)	-2	-7	-6	26*	-1	8
Cc1cc(C(=O)C(C)Cl)c(C)n1Cc1ccco1 (stereo not given)	5	0	-1	2	-7	81*
COc1cc(/C=C2/C(=O)N(c3ccccc3)N=C2C)ccc1OS(=O)(=O)c1ccccc1	2	10	-5	13	36*	36*
Cc1cc(C(=O)N/N=C/c2cccc([N+](=O)[O-])c2)c(C)n1-c1ccccc1	6	4	2	29*	1	-5
COc1ccc(CCNS(=O)(=O)c2cnc(Cl)c(Br)c2)cc1OC	-2	-1	1	-1	1	5
COc1ccc(C2CC(c3ccc(Cl)cc3)n3nc(N)nc3N2)cc1 (stereo not given)	-10	2	0	-1	5	1
COc1ccc(NC(=O)CCl)cn1	0	2	1	6	4	56*
O=C(CSc1cccc(C(F)(F)F)c1)Nc1cc(S(=O)(=O)N2CCCC2)ccc1Cl	-15	-6	-7	49*	1	-4
COc1ccccc1N1CCN(C(=O)C2c3ccccc3Oc3ccccc32)CC1	2	4	0	-5	-3	-9
COc1cccc(CNc2nc3nc(C)cc(=O)n3[nH]2)c1	0	3	3	-4	-1	12
CCOC(=O)Cc1csc(NC(=O)NC2(C(F)(F)F)Oc3ccccc3O2)n1	-1	5	2	5	-2	22
CC(C)(CC(=O)O)CC(=O)NCc1c(Cl)cccc1Sc1ccc(Cl)cc1	-1	-3	3	1	-5	37*
CC1(OC(=O)c2ccc(Cl)nc2)C(=O)C=C2C=C(c3ccsc3)OC=C2C1=O (stereo not given)	7	5	0	-1	-5	24
Cc1ccc(S(=O)(=O)N2CCN(C(=O)COC(=O)c3oc4ccccc4c3C)CC2)cc1	5	3	-1	25	-2	0
COc1cc(OC)c(C2CC(=O)N3CN(c4ccccc4C)CSC3=C2C#N)cc1OC (stereo not given)	7	0	2	0	-21	36*
O=C(O)c1ccc(N/N=C/c2ccc(-c3cccc(Cl)c3)o2)cc1	8	17	8	24	-3	19
CCOC(=O)c1c(C)[nH]c(/C(C)=N/O)c1C	2	3	0	-3	4	-7
CC(C)NC(=S)N=Nc1c(O)[nH]c2ccc(C(C)C)cc12	0	1	1	29*	-3	-4
Cc1[nH][nH]c(=O)c1N=Nc1ccc(S(N)(=O)=O)cc1	-1	-3	1	3	-2	9
CCN(C(=O)c1cc2c(C)nc3ccccc3c2o1)c1cc(Cl)ccc1OC	-3	1	0	-2	1	-3
SMILES	LYPLA2 counter	Fam108B inh	LYPLA1 counter	PME-1 primary	PAD4 FP inh	GSTO1 inh
COc1ccc(C)cc1NC(=O)C1CCN(S(C)(=O)=O)CC1	-1	1	-1	-9	-5	4
O=C(/C=C/c1c(F)cccc1Cl)c1ccc(O)cc1	3	-3	-1	-7	-3	-32
CCOc1cc(C)c(S(=O)(=O)NC2CC(C)(C)NC(C)(C)C2)cc1C	-2	2	-5	-4	-3	37*
Cc1nc(SCC(=O)Nc2c(C)n(C)n(-c3ccccc3)c2=O)c(C#N)c(C)c1C	-2	·	-2	-1	0	·
Fc1ccccc1-c1csc(=Nc2cccnc2)n1CC1CCCO1 (stereo not given)	-1	-3	0	9	1	4
O=C(N(c1ccccc1)c1ccccc1)N(c1ccccc1)c1ccccc1	-3	-2	-4	2	0	12

From PubChem BioAssay
